Source: PubChem BioAssay (The Scripps Research Institute Molecular Screening Center)
UHRF1 binding – blocks human UHRF1 binding to methylated DNA; Q96T88; UHRF1 binding to methylated oligo, TR-FRET; inhibition, % at 4.4 µM; 0.75% of 370,000 active; in the data active = inhibition above about 21%;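 note: UHRF1 SRA domain binding a hemimethylated CpG hairpin DNA probe; 0% = median of test compound wells and 100% = reference inhibitor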
PLC-beta3 inh – PLC-beta3 (human) inhibition, primary screen; Q01970; Purified PLC-beta3, fluorogenic substrate, fluorescence; inhibition, % at 12.2 µM; 0.18% of 370,000 active; AID 720704; in the data active = inhibition above about 11%;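 note: 0% = median of compound wells on plate and 100% = full blocker control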
MBD2 inh – MBD2-methylated oligo binding inhibition; inhibition, % at 4.4 µM; 0.31% of 370,000 active; TR-FRET, MBD2 binding to methylated oligonucleotide; in the data active = inhibition above about 13%
Target sequence (Q9UBB5 whole entry, looked up): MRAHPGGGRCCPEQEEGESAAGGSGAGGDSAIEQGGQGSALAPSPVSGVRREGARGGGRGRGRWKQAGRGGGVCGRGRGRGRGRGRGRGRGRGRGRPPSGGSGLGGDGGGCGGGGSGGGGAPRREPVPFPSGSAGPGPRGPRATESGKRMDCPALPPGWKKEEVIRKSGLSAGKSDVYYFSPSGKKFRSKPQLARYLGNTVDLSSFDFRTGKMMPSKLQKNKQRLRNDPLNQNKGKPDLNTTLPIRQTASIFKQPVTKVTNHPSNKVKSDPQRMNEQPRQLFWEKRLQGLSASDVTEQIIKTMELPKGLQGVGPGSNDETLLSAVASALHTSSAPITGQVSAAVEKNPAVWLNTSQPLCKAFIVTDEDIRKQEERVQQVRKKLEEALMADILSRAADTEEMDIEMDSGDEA
PLCg1 inh – inhibitors of human phospholipase C gamma1; purified PLC-gamma1, fluorogenic substrate, fluorescence; inhibition, % at 12.2 µM; 0.84% of 370,000 active; P19174; in the data active = inhibition above about 9.5%
LEDGF integ inh – blocks HIV-1 LEDGF/p75-dependent DNA integration; TR-FRET IN-LEDGF/p75 DNA integration, Eu/Cy5; inhibition, % at 3.7 µM; 0.64% of 370,000 active; AID 743269;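 active = inhibition above the screen-wide mean plus 3 SD, cut at about 13% in these data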;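 note: signal is the Cy5 over europium emission ratio at 671 and 618 nm; 0% = plate median of compound wells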
Starred values were filed as active, the others as inactive. Most compounds without a hit are left out; they make up all but 2.4% or so of the library.

SMILES	UHRF1 binding	PLC-beta3 inh	MBD2 inh	PLCg1 inh	LEDGF integ inh
COc1ccc(C(=O)/C=C(\Nc2ccc(F)cc2)c2ccc(OC)cc2OC)c(OC)c1	-0.7	-13.2	2.7	-5.8	0.6
CC(C)[C@H]1COc2c3ccccc3nn21	-2.7	3.4	-4.7	2.9	3.3
COC(=O)c1ccc2nc(-c3ccccc3)c(Cc3ccsc3)n2c1	22.2*	-151.1	2.3	-115.0	-0.2
O=C(Cn1cnc2sc3c(c2c1=O)CCCC3)NCC(=O)Nc1c(F)cccc1F	22.2*	-8.8	8.9	2.3	1.2
COc1ccccc1NC(=O)CN1CCN(C(=O)c2ccco2)CC1	26.6*	-0.1	0.2	-1.3	0.7
CC(C)Cc1nnc(NC(=O)CCc2c[nH]c3ccccc23)s1	25.1*	-12.9	10.5	-4.5	-1.6
COC(=O)c1ccc2nc(-c3ccc(Cl)cc3)c(Cc3ccsc3)n2c1	20.8*	-19.8	8.8	-10.8	-3.7
O=C(CNS(=O)(=O)c1ccccc1)N1CCCC1	21.3*	3.5	12.9	2.1	6.8
CN1C(=O)c2cc(NC(=O)Cc3ccccc3)ccc2OC[C@H]2O[C@H](CC(=O)O)CC[C@H]21	-0.4	-3.0	-4.8	-3.8	-2.9
O=C(CSc1nc2ccccc2n1CCc1ccccc1)c1ccc(O)c(O)c1	57.5*	-6.8	25.9*	4.2	32.2*
O=Cc1cn(CC(=O)Nc2ccc3c(c2)OCO3)c2ccccc12	35.3*	-0.9	5.6	-3.1	-3.6
COc1cc(NC(=O)c2ccccc2)c(C)cc1NC(=O)CSc1nnc(-c2ccccc2F)n1-c1ccc(C)cc1	1.7	-5.2	-3.6	-3.3	1.9
Cc1cccc(-c2cccc3c4c([nH]c23)[C@@H]2C[C@H](N(C)C(=S)Nc3ccc(C#N)cc3)[C@H]([C@H](C)O)CN2CC4)c1	-0.7	-248.7	5.2	-235.8	2.7
CC(C)Cc1nnc(NC(=O)CCS(=O)(=O)c2ccc(Cl)cc2)s1	24.3*	-9.0	10.6	5.9	4.2
CCOC(=O)NC(=S)c1ccc[nH]1	22.5*	-39.0	-2.9	2.5	1.1
O=C(CN1C(=O)N/C(=C\c2ccccc2OCc2ccc(C(=O)O)cc2)C1=O)Nc1ccc(F)cc1	-2.2	-23.8	-8.6	-8.6	6.5
COc1ccc(CCNS(=O)(=O)c2cc3c4c(c2)CC(=O)N4CCC3)cc1	25.8*	-6.6	2.9	3.4	0.5
COC(=O)[C@@H](C)NC(=O)C(Cc1ccc2c(c1)OCO2)NC(C)=O (stereo partly drawn)	-1.3	-1.3	2.6	-2.7	-3.7
COc1cc(CNC2CCCC2)c(Br)cc1OC1CCCC1	30.1*	2.5	0.0	-1.0	-4.3
O=C(CCS(=O)(=O)Cc1ccccc1)Nc1nc2c(s1)CCCC2	1.3	0.7	0.7	-1.6	33.0*
CCSc1nnc(NC(=O)CSc2sc3c(O)cc(=O)[nH]c3c2C#N)s1	31.5*	-22.2	10.8	-11.6	-0.8
COC(=O)c1ccc2nc(-c3cccc(Br)c3)c(Cc3ccsc3)n2c1	21.5*	-45.1	8.4	-27.9	1.6
CC(C)(C)OC(=O)N1CCC(N[C@@H](Cc2ccccc2)C(=O)NCCc2c[nH]c3ccccc23)(C(=O)NC2CCCCC2)CC1	-1.9	3.4	-4.8	8.0	6.0
COc1ccc(CSC2=C(C#N)C(=O)NC3(CCCCC3)S2)cc1	6.8	2.4	2.0	2.7	-6.3
O=C(c1ccc(F)cc1)c1cccc(C(=O)c2ccc(F)cc2)n1	-1.4	10.6*	-22.6	3.3	0.8
SMILES	UHRF1 binding	PLC-beta3 inh	MBD2 inh	PLCg1 inh	LEDGF integ inh
COc1ccc(OC)c(-c2cc(C(=O)N/N=C(\C)c3cccnc3)c3ccccc3n2)c1	-0.9	-38.7	1.1	-19.9	-2.9
Cc1cc(C(=O)OCC(=O)NC2CC2)ccc1[N+](=O)[O-]	80.3*	-4.3	3.7	4.4	-2.2
Cc1cc(NC(=O)CSc2nnc(-c3ccncc3)n2C)n(-c2ccccc2)n1	0.1	-10.8	6.6	0.3	0.0
CC1=C(C#N)C(=O)NC(=O)/C1=C/c1ccc(-c2ccc(S(N)(=O)=O)cc2)o1	0.6	-20.9	20.5*	-14.6	1.4
CC1(C)Oc2ccc(C(=O)N3CCCC3)cc2NC1=O	0.3	1.1	0.8	1.8	1.6
O=c1c2ccc(F)cc2sn1-c1ccccc1	87.6*	1.4	1.2	3.4	0.4
O=C(CC(c1ccccc1)c1ccccc1)Nc1ccc(Cl)cn1	3.8	2.7	-5.2	9.6*	-1.4
O=C(NCc1cccs1)C1CCN(S(=O)(=O)c2cccs2)CC1	-1.5	-2.0	-3.4	-0.1	2.0
